Screens (PubChem BioAssay)
IL-1B inflam inh = blocks inflammasome-driven IL-1 beta release | AID 743279 | activity change, % at 57.5 µM | 360,000 tested, 4.7% active | THP-1 LPS/ATP IL-1B secretion, AlphaLISA, 16 h; stronger effect = lower value; in the data active means activity change below about -50%; inconclusive means mostly about -30% to -49%
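THP-1 cells pretreated 1 hr with compounds (up to 57.5 uM final), then stimulated with LPS (250 ng/mL final) plus ATP (1.25 mM final); secreted IL-1B measured by AlphaLISA after 16 hr, decreased signal indicating inhibition.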
Giardia kill = kills Giardia lamblia | Giardia lamblia trophozoite viability | activity change, % at 7.66 µM, hits read low | 340,000 tested, 0.15% active | AID 540267; in the data active means activity change below about -80%; inconclusive means between about -30% and that limit;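 further: parasites exposed to compound for two days anaerobically before the ATP read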
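Viability, read as ATP luminescence: trophozoites at 100 cells/well, compound added, 48 hrs anaerobic at 37 deg C, then 15-30 min room-temperature development before reading.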
DT40 TDP1 no CPT = qHTS for Inhibitors of human tyrosyl-DNA phosphodiesterase 1 (TDP1): qHTS in cells in absence of CPT | DT40 Tdp1-/- hTDP1 cells, no CPT, ATP luminescence, 48 h | Potency, µM (series often up to 46.2 µM), hits mostly inhibitors | 420,000 tested, 15% active | AID 686978, 2013; further: nearly all actives have a fitted effect of over 55% in size
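Chicken DT40 Tdp1-/- cells stably complemented with human TDP1 were seeded at 400 cells/well with DMSO in place of 20 nM camptothecin. After compound pinning, cells grew at least 48 hr at 37 °C; viability read by CellTiter-Glo luminescence.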
TDP1 cell CPT = growth inhibition of DT40 Tdp1-/-;hTDP1 cells with camptothecin (screen for TDP1 inhibitors). chicken DT40 Tdp1-/-;hTDP1 cells + 20 nM CPT, ATP luminescence, 48 h. Potency, µM (highest dose often 46.2 µM), usual class: inhibitors. 420,000 tested, 12% active. AID 686979; further: nearly all actives have a fitted effect of over 55% in size
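Chicken DT40 Tdp1-/- cells stably complemented with human TDP1 were seeded at 400 cells/well in medium containing 20 nM camptothecin, exposed to pin-transferred compounds, and grown at 37 °C for at least 48 hr. Viability was read as ATP luminescence.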
TDP1 block = inhibitors of human tyrosyl-DNA phosphodiesterase TDP1. AID 485290. Q9NUW8. recombinant TDP1, AlphaScreen DNA substrate cleavage. 350,000 tested, 0.28% active. Potency, µM (series often up to 130 µM), actives largely listed as inhibitors; further: nearly all actives have a fitted effect of over 40% in size
Target sequence (Q9NUW8 whole entry, looked up): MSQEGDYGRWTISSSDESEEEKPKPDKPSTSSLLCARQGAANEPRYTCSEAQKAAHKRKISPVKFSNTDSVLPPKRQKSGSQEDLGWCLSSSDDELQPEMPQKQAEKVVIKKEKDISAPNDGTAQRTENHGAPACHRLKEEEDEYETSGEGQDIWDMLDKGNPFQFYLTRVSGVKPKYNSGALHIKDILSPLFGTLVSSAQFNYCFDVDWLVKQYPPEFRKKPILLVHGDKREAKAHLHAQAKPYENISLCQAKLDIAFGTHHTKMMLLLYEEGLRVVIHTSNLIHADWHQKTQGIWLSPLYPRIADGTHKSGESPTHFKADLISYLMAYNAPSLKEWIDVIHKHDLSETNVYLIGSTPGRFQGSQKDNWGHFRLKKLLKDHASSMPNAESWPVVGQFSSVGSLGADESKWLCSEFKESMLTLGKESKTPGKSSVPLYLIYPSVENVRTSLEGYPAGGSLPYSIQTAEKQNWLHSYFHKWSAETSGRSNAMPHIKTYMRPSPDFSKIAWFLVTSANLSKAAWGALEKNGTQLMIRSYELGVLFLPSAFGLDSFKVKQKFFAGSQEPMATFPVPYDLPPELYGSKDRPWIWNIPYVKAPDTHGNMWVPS
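Signal: AlphaScreen proximity between streptavidin donor and anti-FITC acceptor beads on intact substrate. Reaction: Tdp1 1 nM, substrate 15 nM final, 5 min RT after 15 min compound preincubation.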
ELG1 DNA repair = inhibitors of ELG1-dependent DNA repair in HEK293T cells | Potency, µM (series often up to 46.1 µM), actives largely listed as inhibitors | 330,000 tested, 2.3% active | AID 504467 | HEK293T ELG1-luciferase reporter, luminescence, 16 h; DNA damage induced by 5-fluorouridine; further: nearly all actives have a fitted effect of over 55% in size
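In this reporter screen, reduction of luminescence relative to DMSO vehicle indicated activity. Compounds and 5-fluorouridine were added together to 2,000 cells per well, incubated for 16 hr at 37 °C, then developed with ONE-Glo.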
Large screens that a line does not name were inactive. Hits are enriched below; roughly 19% of the tested compounds scored in any of these assays. Unless noted, the call rests on the fitted dose curve; in most records, active means well fitted curve in the direction sought with a large enough effect; inconclusive means small, poorly fitted or top-dose-only effect, or another doubt; inactive means no such curve, though single readings can be large; an effect the other way counts as inactive or inconclusive.

Oc1ccc(C[C@H]2CN([C@@H](Cc3ccccc3)CN3CCCC3CN3C(=S)NC[C@@H]3Cc3ccccc3)C(=S)N2CC2CCCCC2)cc1 (stereo partly specified)	DT40 TDP1 no CPT 16µM, TDP1 cell CPT inconclusive (no result: Giardia kill, TDP1 block, ELG1 DNA repair)
CCCN(C(=O)c1ccc(N(C)S(=O)(=O)c2ccc(C)cc2)cc1)C1CCS(=O)(=O)C1 (stereo unspecified)	DT40 TDP1 no CPT inconclusive, TDP1 cell CPT inconclusive
Cn1c(=O)c([N+](=O)[O-])c(N2CCN(Cc3ccc4c(c3)OCO4)CC2)c2ccccc21	DT40 TDP1 no CPT 8.2µM, TDP1 cell CPT 13µM, ELG1 DNA repair inconclusive (no result: TDP1 block)
N/C(=N\OC(=O)c1cccc([N+](=O)[O-])c1)c1ccccn1	TDP1 cell CPT inconclusive, ELG1 DNA repair inconclusive
CN(C)/C=C1\Cc2ccccc2C1=O	TDP1 cell CPT 33µM, ELG1 DNA repair inconclusive
Cc1ccccc1COC(=O)CCC1=NS(=O)(=O)c2ccccc2N1	none
Cc1nc(N)[nH]c(=O)c1CCCNc1ccc([N+](=O)[O-])cc1	none (no result: TDP1 block, ELG1 DNA repair)
O=C(c1cc2nc(-c3ccc(F)cc3)cc(C(F)(F)F)n2n1)N1CCCCC1c1cccnc1 (stereo unspecified)	IL-1B inflam inh -62, DT40 TDP1 no CPT 9.2µM, TDP1 cell CPT 13µM, ELG1 DNA repair 8.2µM
O=C(NC1CCCCC1)C12CC3CC(C1)CC(n1cncn1)(C3)C2	none
Cc1ccc(S(=O)(=O)CC(=O)N2CCN(c3nc4c(F)cccc4s3)CC2)cc1	DT40 TDP1 no CPT 18.4µM, TDP1 cell CPT 20.6µM (no result: IL-1B inflam inh, Giardia kill, ELG1 DNA repair)
C=CC[N+]1([C@H]2C[C@H]3[C@@H]4CC[C@H]5C[C@H](OC(C)=O)[C@@H](N6CCCCC6)C[C@]5(C)[C@H]4CC[C@]3(C)[C@H]2OC(=O)CC)CCCCC1	none (no result: IL-1B inflam inh, Giardia kill, TDP1 block, ELG1 DNA repair)
Cc1ccc(-n2c(SCC(=O)NCc3ccccc3)nc3n[nH]c(C)c3c2=N)cc1Cl	DT40 TDP1 no CPT 2.3µM, TDP1 cell CPT 4.1µM (no result: IL-1B inflam inh, Giardia kill, ELG1 DNA repair)
CCN1CCN(Cc2cccc(Oc3ccc(Cl)cc3)c2)CC1	DT40 TDP1 no CPT 16µM, TDP1 cell CPT inconclusive
O=C(Nc1nc2c(s1)CCCC2)c1cc(-c2ccncc2)nc2ccccc12	DT40 TDP1 no CPT 16µM, TDP1 cell CPT inconclusive, ELG1 DNA repair inconclusive
O=C(NCC1CCCO1)C(C(=O)c1ccc(F)cc1)n1ccccc1=O (stereo unspecified)	DT40 TDP1 no CPT 23µM, TDP1 cell CPT inconclusive
C=CCSC1=Nc2cc(OC)c(OC)cc2C2=NC(=O)CN12	DT40 TDP1 no CPT 10µM, TDP1 cell CPT inconclusive
O=C(CCc1c[nH]c2ccccc12)N1CCN(c2ccc(O)cc2)CC1	DT40 TDP1 no CPT 7.3µM, TDP1 cell CPT 5.2µM
COc1ccc(/C=C/C(=O)NCC(=O)N=Nc2c(O)[nH]c3ccc([N+](=O)[O-])cc23)cc1	TDP1 block 50.1µM
COc1cccc2oc(-c3ccco3)cc(=O)c12	IL-1B inflam inh -101, DT40 TDP1 no CPT 15µM, TDP1 cell CPT 21µM, ELG1 DNA repair inconclusive
O=C(c1ccc(-c2ccccc2)c(F)c1)C1CCCN(CCCn2cccn2)C1 (stereo unspecified)	IL-1B inflam inh inconclusive, DT40 TDP1 no CPT inconclusive, TDP1 cell CPT 16.4µM (no result: TDP1 block)
COc1cccc(Cc2nc3ccccc3nc2SCC(=O)N2CCc3ccccc32)c1	none (no result: IL-1B inflam inh, Giardia kill, ELG1 DNA repair)
COC(=O)c1ccc(NC(=O)CC2C(=O)N(c3ccccc3)C(=O)N2C2CCCC2)cc1 (stereo unspecified)	DT40 TDP1 no CPT 16µM, TDP1 cell CPT inconclusive (no result: IL-1B inflam inh, Giardia kill, ELG1 DNA repair)
COc1ccccc1N1CCN(C(=O)c2oc3ccc(Br)cc3c2C)CC1	DT40 TDP1 no CPT 7.3µM, TDP1 cell CPT 2.9µM, ELG1 DNA repair inconclusive
CC(C)(C)NC[C@H](O)COc1ccccc1C1CCCC1	DT40 TDP1 no CPT 10µM, TDP1 cell CPT 13µM (no result: IL-1B inflam inh, Giardia kill, TDP1 block, ELG1 DNA repair)
CSc1ccccc1NC(=O)Nc1cccc(Cl)c1	DT40 TDP1 no CPT inconclusive, TDP1 cell CPT 16µM
O=C(Nc1cccc(F)c1)c1cc(S(=O)(=O)N2CCC3(CC2)OCCO3)ccc1F	ELG1 DNA repair inconclusive (no result: IL-1B inflam inh, Giardia kill, DT40 TDP1 no CPT, TDP1 cell CPT)
COC(=O)c1[nH]c2ccc(C)cc2c1NC(=O)NC1CCCCC1	none
COc1ccc(S(=O)(=O)NCc2nc(N3CCCC3)c3cccc(C)c3n2)cc1OC	none (no result: IL-1B inflam inh, Giardia kill, TDP1 block, ELG1 DNA repair)
